In the library only some 2.2% were active in any assay of this set; here they are far more common.
TDP-43 yeast inh: qHTS of TDP-43 Inhibitors | TDP-43 expressing yeast growth rescue, BacTiter-Glo, 24 h | Potency, µM (doses to about 46.1 µM), for inactives: top-dose growth rescue (activation), usual class: activators | 410,000 compounds, 1.8% hits | AID 652104, 2013; further: % of control where 0% means no effect; nearly all actives have a fitted effect of over 50% in size
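Yeast cells expressing TDP-43 under galactose induction are exposed to compounds for 24 hr at 30 deg C. BacTiter-Glo luminescence measures growth, so protective compounds score as activators.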
Abeta rescue: qHTS for compounds that reverse cellular toxicity of Amyloid beta (A-beta) peptide in yeast: Primary Screen | yeast expressing A-beta42, growth rescue, OD600, 48 h; response scale: 0% DMSO, 100% iron-clioquinol control | Potency, µM (series often up to 46.1 µM), most hits filed as activators | 410,000 compounds, 0.063% hits | AID 1347071, 2019; further: nearly all actives have a fitted effect of over 55% in size
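Yeast A-beta toxicity model in growth medium with pinned compounds, 48 h at 30 C; growth read as absorbance at 600 nm. Normalized to FeCl3/clioquinol equimolar mix (positive) and DMSO (negative).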
FUS suppressor: qHTS for Suppressors of FUS Proteinopathy: Primary screen using FUS-linked yeast assay | Potency, µM (titrated, usually from 76.6 µM), actives largely listed as activators | 390,000 compounds, 0.24% hits | AID 1347120, 2019 | S. cerevisiae FUS-expressing, growth rescue, OD600, 24 h;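 further: plate controls were DMSO vehicle for no effect and reference control for full effect; nearly all actives have a fitted effect of over 55% in size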
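Quantitative HTS measuring growth restoration of FUS-toxic yeast. Galactose-induced cells (OD 0.005) were exposed 24hr at 30C to compounds at several concentrations, then absorbance at 600 nm was recorded.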
Mito fusion yeast: qHTS Assay for Small Molecule Inhibitors of Mitochondrial Division or Activators of Mitochondrial Fusion; S. cerevisiae fusion-defective mutant growth rescue, CellTiterGlo 48 h; Potency, µM (top dose mostly 46.1 µM), inactives show at the top dose growth rescue (activation), most hits filed as activators; 320,000 compounds, 0.23% hits; AID 485298, 2010; further: % of control where 0% means no effect; nearly all actives have a fitted effect of over 45% in size
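Read-out: ATP-based luminescence (CellTiterGlo, 10 min ambient) reporting growth of fusion-defective ts yeast after 48 hours at 37C on glycerol/ethanol YPEG medium in the presence of compound.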
aSyn yeast inh: qHTS of alpha-syn Inhibitors; Yeast expressing alpha-synuclein, growth rescue, BacTiter-Glo, 24 h; Potency, µM (doses to about 46.1 µM), inactives show at the top dose growth rescue (activation), usual class: activators; 370,000 compounds, 0.14% hits; AID 652106, 2013; further: % of control where 0% means no effect; nearly all actives have a fitted effect of over 65% in size
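Rescue of yeast growth: cells expressing toxic alpha-synuclein, induced in galactose at OD600 0.02, incubated with compound 24 h at 30 C. ATP luminescence quantified growth; inhibitors of toxicity appear as activators.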
Starred values were filed as active, the others as inactive; i = inactive; ? = inconclusive; / = no result shown; ! = not confirmed by another sample; [ ] = remark or other dose. The call rests on the fitted dose curve; in most records, active means well fitted curve in the direction sought with a large enough effect; inconclusive means small, poorly fitted or top-dose-only effect, or another doubt; inactive means no such curve, though single readings can be large; an effect the other way counts as inactive or inconclusive. Potency means the concentration at half of the fitted maximal effect.

SMILES | TDP-43 yeast inh | Abeta rescue | FUS suppressor | Mito fusion yeast | aSyn yeast inh
N#Cc1c(-c2cccc([N+](=O)[O-])c2)nc2n(c1=O)CCS2 | 11.2µM* | ? | i | -11.5% | 1.8%
c1ccc(CSc2nnc(-c3cccnc3)o2)cc1 | 14.1µM* | i | i | 9.3% | 0.0%
Cc1nnc(SCc2nc(N)nc(Nc3ccccc3)n2)s1 | -3.6% | i | i | 1.3% | -0.7%
Nc1ccc(/C=C/c2ccnc3ccccc23)cc1[N+](=O)[O-] | / | / | / | / | -13.2%
Cc1[nH]c(-c2ccc(F)cc2)cc1C(=O)N1CCN(c2ccc(Cl)cc2)CC1 | 15.8µM* | i | i | -65.0% | ?
CNC(=S)N/N=C(\C)c1ccc(Cl)s1 | 14.1µM* | ? | i | -5.7% | -8.8%
O=C(Nc1c(F)cc(F)cc1Br)c1cc(-c2ccc(O)cc2)on1 | 11.2µM* | i | i | ? | -20.0%
Cc1onc(-c2ccccc2)c1C(=O)OCC(=O)Nc1ccc(OC(F)(F)F)cc1 | 15.8µM* | i | i | 8.9% | -0.4%
NC(=O)NC[C@@H]1CC[C@@H](Cc2ccc(-c3ccccc3)cc2)O1 | 18.1% | i | i | / | 1.3%
Cc1c(/C=C/C(=O)c2ccc(Cl)s2)cnn1C | 12.6µM* | i | i | 2.7% | 3.0%
Cc1cc(C)c(C)c(S(=O)(=O)N2CCN(c3ccc(O)cc3)CC2)c1C | ? | i | i | ? | 15.8µM*
O=C(Nc1ccc(Cl)cc1)P(=O)(O)c1ccccc1 | 17.8µM* | i | i | / | -0.4%
O=c1[nH]c(C2CCCN(S(=O)(=O)c3ccccc3Cl)C2)nc2c1nnn2Cc1ccc2c(c1)OCCO2 (stereo not given) | 1.6% | / | 14.1µM* | 4.5% | 0.0%
Cc1nn2c(COc3ccc(NC(=O)C(C)C)cc3)nnc2c2ccccc12 | 14.9% | i | i | -2.2% | -4.0%
CCCN1C(=O)/C(=C/c2ccc(OCC(=O)OCC)cc2)NC1=S | -10.0% | i | 22.4µM* | -5.4% | 0.0%
O=C(CSc1cccc[n+]1[O-])C12CC3CC(CC(C3)C1)C2 | 14.1µM* | ? | i | 6.5% | 7.5%
CCOc1ccc(C(=O)Nc2ccc3nc(SCC(=O)N4CCOCC4)sc3c2)cc1 | 2.0% | i | i | / | /
O=C(c1sc2cc(F)ccc2c1Cl)N1CCN(c2ccccc2)CC1 | 17.8µM* | i | i | 27.9% | 0.3%
Cc1ccc(CC(=O)NCc2nc(-c3ccccc3)no2)cc1 | 12.6µM* | i | i | / | /
COc1ccc(-c2nc3ccccc3o2)cc1NC(=O)COc1ccc(C)cc1 | / | / | / | / | 4.0%
Cc1cc(=O)n(CC(=O)NC(C)c2ccccc2)c2c1c(C)nn2-c1cccc(F)c1 (stereo not given) | -1.2% | i | i | / | /
O=C(CCCN1CCC(O)(c2ccc(Cl)cc2)CC1)c1ccc(F)cc1 | ? | i | i | 11.6µM*! | 11.4%
Cc1n[nH]c(C)c1S(=O)(=O)NCCc1ccccc1F | / | / | i | / | /
CCc1nn(CC(=O)NCCc2ccc(OC)c(OC)c2)c(=O)c2cc3occc3n12 | 0.6% | i | i | / | /
CCCCCOc1ccc(OC(=O)c2ccncc2)cc1 | 35.5µM* | i | i | -2.8% | -6.4%
SMILES | TDP-43 yeast inh | Abeta rescue | FUS suppressor | Mito fusion yeast | aSyn yeast inh
CCCCOc1ccc(C(=O)Nc2cccc(C)n2)cc1 | 2.82µM* | i | / | -4.1% | -26.1%
CC(C)Sc1nnc2c3ccccc3n(C)c2n1 | / | / | / | / | -11.3%
CSc1ccc(CCNC(=O)c2ccc(-n3c(C)cc4c3CCCC4)cc2)cc1 | 12.4% | i | i | / | /
CCCN1CNc2c(c(=O)[nH]c(=S)n2CCc2cccc(OC)c2)C1 | / | / | / | / | -3.4%
CCOC(=O)N1CCN(c2nc(C)c3c(n2)CC(C)CC3=O)CC1 (stereo not given) | 20µM* | i | i | -4.3% | 0.9%
Oc1cccc(Nc2ccccc2)c1 | 12.6µM* | i | i | 9.6% | 12.7%
CN(C)c1ccc(/C=N\NC(=S)SCN2C(=O)C3CCC(C)(C2=O)C3(C)C)cc1 (stereo not given) | 12.6µM* | ? | i | -1.6% | 1.4%
O=C(COc1ccccc1C(=O)Nc1cccc([N+](=O)[O-])c1)Nc1ccc(Br)cc1 | / | / | / | / | 2.0%
CCOc1ccccc1NC(C)C(=O)Nc1cc(C(F)(F)F)ccc1N1CCOCC1 (stereo not given) | 12.6µM* | i | / | ? | 13.4%
Cc1ccc(CN2C(=O)[C@@H]3Cc4c([nH]c5ccccc45)C(C)(C)N3C2=O)cc1 | / | ? | i | / | /
O=[N+]([O-])c1cn(Cc2ccc(Cl)cc2)cn1 | 11.5% | ? | i | 0.6% | 6.5%
CCc1nc(SCc2cc(=O)c3cc(F)ccc3[nH]2)n[nH]1 | 11.4% | i | i | / | /
CCNC(=O)C1CCN(c2nnc(C)c3c(C)n(-c4ccc(OC)cc4)nc23)CC1 | 8.5% | i | i | / | /
COc1ccc(Cl)cc1NC(=O)COC(=O)C1CC1 | 24.5% | ? | i | 9.4% | -0.6%
Cc1ccccc1NC(=O)c1ccc2ccccc2c1 | ? | i | i | 7.0% | -9.3%
OC[C@@H]1CCC[C@@H](n2cnc3c(=S)nc[nH]c32)O1 | / | / | / | / | 7.0%
CC1(c2nnnn2Cc2ccccc2)CCSCC(=O)N1Cc1cccs1 (stereo not given) | / | / | i | / | /
Cc1cccc(Oc2c(C=O)c3ccccc3n2C)c1 | 17.8µM* | i | i | 5.7% | -4.8%
O=S(=O)(/N=C(/NS(=O)(=O)c1ccccc1)c1ccccc1)c1ccccc1 | 11.5% | i | i | -5.0% | 1.6%
O=C(CN1C(=O)C2CCCCN2c2ccc(C(=O)N3CCCC3)cc21)NCc1cccc(Cl)c1 (stereo not given) | 0.0%[9.22 µM] | i | i | / | /
O=C(COc1c(Br)cc(Br)c2cccnc12)N1CCCCC1 | 15.0% | i | i | ? | 7.4%
COc1ccc(OC)c(-c2csc(NC(=O)Cc3ccc(F)cc3)n2)c1 | 14.1µM* | i | i | -12.5% | 5.4%
CC(=O)N1N=C(c2cccs2)CC1c1ccc(C)o1 (stereo not given) | 21.4% | i | i | -0.8% | 3.2%
COC(C/C=C/C(=O)COCc1ccccc1)OC | 12.6µM* | i | i | -68.6% | 6.2%
